# In the library only some 1.4% were active in any assay of this set; here they are far more common.
# PglD inh: inhibitors of Campylobacter jejuni PglD acetyltransferase | purified PglD enzyme, DTNB colorimetric CoA detection | inhibition, % at 12.5 µM | 360,000 compounds, 0.098% hits | AID 602405; in the data active = inhibition above about 16%, passing the limit was not always enough
# F508del corr: CFTR F508del correction in bronchial cells; CFBE cells, YFP halide quenching; stimulated with forskolin plus potentiator P3; % fluorescence drop versus neutral controls; AID 720511; activity (quench increase), % at 7.58 µM; 350,000 compounds, 0.36% hits;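 active = mean added fluorescence quench of at least 8% versus neutral control, with both replicates also reaching 8%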;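 note: cells transiently co-express mutant CFTR-F508del with the halide-sensitive YFP; corrector assay measuring rescue of mutant channel to the surface after 24 h compound exposure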
# Statin myotox sup: suppression of simvastatin myotoxicity; 330,000 compounds, 0.78% hits; rescue of ATP level, % at 7.49 µM; C2C12 myotubes + simvastatin, ATP luminescence, 48 h; scaled: DMSO 0, geranylgeraniol control 100; AID 602340;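 active = mean ATP rescue above about 67%, or every replicate alone reaching that limit, limit read from the data, passing the limit was not always enough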;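 note: myotubes were challenged with 10 µM simvastatin during compound exposure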
# ARNT TACC3 PPI: disruptors of human ARNT/TACC3 interaction. Q9Y6A5. AlphaScreen His-ARNT PAS-B/GST-TACC3 binding, luminescence; TACC3 fragment carries E629A point mutation. inhibition, % at 9.99 µM. 390,000 compounds, 0.66% hits;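 active = mean inhibition of replicates at least 50% and at least half of replicates each reaching 50%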;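 note: 0% = complete ARNT plus TACC3 wells and 100% = ARNT alone without TACC3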
# ARNT Alpha ctr-1: counter-screen for ARNT/TACC3 inhibitors: AlphaScreen artifacts. shares compounds with ARNT TACC3 PPI. His-ARNT PASB-GST AlphaScreen artifact counter-screen, luminescence. AC50, µM (series often up to 68 µM), without a hit: top-dose activity change, negative = signal decrease. 1,200 compounds, 50% hits. AID 651705;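 active = every separate test run was called active for a drop in luminescence, with AC50 within twice the top valid dose, actives reach about 71 µM in these data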
# ARNT Alpha ctr-2: AlphaScreen artifact flagged for ARNT-TACC3 inhibitors | shares compounds with ARNT TACC3 PPI | Dual-tagged His-ARNT PASB-GST AlphaScreen artifact counter-screen | AC50, µM | 45 compounds, 70% hits | AID 720564;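 active = luminescence drop, with half-maximal potency fitted within twice the sample's top valid dose, cut at about 70 µM in these data; inactive = the rest, including signal moving the wrong way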
# * hit, by the source's call; · = no result given; + = active, no number; [ ] = another dose, or the depositor's remark.
SMILES,PglD inh,F508del corr,Statin myotox sup,ARNT TACC3 PPI,ARNT Alpha ctr-1,others
CCCC(=O)Nc1ccc2c(c1)C(=O)N(C)C[C@@H](OC)[C@H](C)CN(C(=O)c1ccncc1)[C@H](C)CO2,0.7,0.3,-6.5,-0.5,·,
Cc1ccc2ccc3cccnc3c2n1,5.0,1.2,-11.5,73.8*,50.6µM*,
O=C(COc1ccc(Cl)cc1)Nc1nnc(-c2ccco2)o1,·,-3.6,·,25.4*,-31.1%,
O=C(NCCCN1CCOCC1)c1cc(-c2ccccc2)on1,2.2,-1.4,-8.9,-0.3,9.6%[38 µM],
Nc1[nH]c(N=NC(=O)c2ccc(F)cc2)c2ccccc12,·,-1.8,·,-4.0,·,
COc1ccc(CCNC(=O)CSc2nnc3ccc(-c4ccccn4)nn23)cc1,-1.6,0.3,2.9,48.2*,68.1µM*,
COCC(=O)N1C[C@@H]2[C@H](c3ccccc31)[C@@H](CO)N2C(=O)c1ccccc1F,-0.1,-1.8,14.3,1.8,·,
O=C1[C@@H]2[C@H](C(=O)N1c1ccccc1)[C@@]13COC[C@H](c4ccccc4)N1C(=O)[C@]2(C(=O)NCc1ccccc1)O3,·,2.5,·,·,·,
c1ccc(CC[C@@H]2CC[C@@H](CCc3ccccc3)N2)cc1,2.4,0.0,46.6,13.4,·,
O=C(NCC[C@@H]1CC[C@@H](NS(=O)(=O)c2ccc(Oc3ccccc3)cc2)[C@@H](CO)O1)C1CC1,-4.0,-2.0,9.9,-7.9,·,
C[C@@H](O)C#Cc1cnc2c(c1)C(=O)N([C@@H](C)CO)C[C@H](C)[C@H](CN(C)C(=O)CN1CCOCC1)O2,1.2,1.0,5.3,-1.6,·,
O=C(COC(=O)c1ccc([N+](=O)[O-])s1)NCc1ccc(F)cc1,3.9,·,-3.5,-0.4,·,
Brc1ccc(OCc2nc(-c3ccccn3)n[nH]2)cc1,2.1,·,·,57.6*,22.5µM*,
Cc1[nH][nH]c(=O)c1C(c1ccc(O)c(Br)c1)c1c(C)[nH][nH]c1=O,-4.9,0.2,-0.7,33.1*,-34.3%,
C[C@@H]1CN([C@H](C)CO)C(=O)c2cccc(NC(=O)c3ccncc3)c2O[C@@H]1CN(C)Cc1ccc(-c2ccccc2)cc1,5.5,0.3,14.4,+,-0.2%[42 µM],
COC(=O)c1ccc2[nH]c3c(c2c1)CC(C)CC3 (configuration not stated),7.0,-1.3,-4.2,20.7*,-29.9%,
O=C(NC1Cc2ccccc2C1)[C@H]1N[C@H]2c3cccc(=O)n3C[C@H]2[C@@H]1CO,2.0,·,1.2,+,-6.3%[38 µM],
CCCCC(=O)Nc1nnc(-c2ccco2)o1,·,1.5,·,14.9,·,
O=C(Nc1sc2c(c1CN1CCOCC1)CCC2)c1ccc(F)cc1,1.4,-0.4,-1.5,-6.2,·,
COc1ccc(-c2ccc3c(c2)[C@H]2[C@H](CCN2C(=O)c2cnccn2)[C@H](CO)N3)cc1,0.0,1.4,-23.0,1.8,·,
CO[C@@H]1CN(C)C(=O)c2ccc(NC(=O)C3CCOCC3)cc2OC[C@@H](C)N(S(=O)(=O)c2ccc(C)cc2)C[C@H]1C,0.2,0.5,9.9,-6.0,·,
COCCn1c(C)cc(C(=O)COC(=O)c2ccc([N+](=O)[O-])o2)c1C,1.2,-0.2,13.9,52.2*,-16.1%,
CC(=O)N(Cc1cccc(F)c1)C[C@@H]1[C@@H](c2ccccc2)[C@@H](CO)N1C(C)=O,·,0.6,·,·,·,
C[C@@H](Nc1nc(-c2ccccn2)nnc1-c1ccccc1)C1CCCCC1,·,·,·,·,4.26µM*,
CNC[C@@H]1Oc2c(NS(=O)(=O)c3cccs3)cccc2C(=O)N([C@@H](C)CO)C[C@H]1C,-27.2,-3.0,6.4,+,3.5%[42 µM],
SMILES,PglD inh,F508del corr,Statin myotox sup,ARNT TACC3 PPI,ARNT Alpha ctr-1,others
Oc1cc(-c2ccc(N3CCCCC3)nc2)cc2cccnc12,4.6,·,-13.2,14.4,·,
CC(C)NC(=O)Nc1cccc2c1O[C@H](CN(C)C(=O)Nc1ccc(C(F)(F)F)cc1)[C@@H](C)CN([C@@H](C)CO)C2=O,-1.5,1.6,-3.6,+,-7.0%[42 µM],
COc1ccc(CN(C)C[C@@H]2OCCCC[C@H](C)Oc3ccc(NC(=O)NC4CCCCC4)cc3C(=O)N([C@@H](C)CO)C[C@@H]2C)cc1,1.2,-1.3,·,8.7,·,
C[C@@H]1CCCCO[C@H](CN(C)S(=O)(=O)c2ccc(F)cc2)[C@H](C)CN([C@@H](C)CO)C(=O)c2cc(NC(=O)Nc3cccc4ccccc34)ccc2O1,-0.3,-0.8,20.2,12.8,·,
O=C(Nc1nnc(-c2ccc(F)cc2)o1)c1ccco1,-1.2,-1.4,0.7,41.7*,-25.4%,
CC1CCCN(S(=O)(=O)c2ccc(C(=O)Nc3nnc(C4CC4)o3)cc2)C1 (configuration not stated),0.1,-0.1,1.7,51.0*,64.8µM*,
CCCCOCCCNC(=O)N[C@H](C(=O)O)C(C)CC (some centres not stated),6.5,-2.1,4.0,1.5,·,
CCCCCc1cc(=O)oc2c(C(CCN3CCCC3)c3ccc(N(C)C)cc3)c(OC)cc(OC)c12 (configuration not stated),-2.8,2.1,-103.5,51.3*,9.6µM*,
N#Cc1ccsc1NC(=O)c1ccccn1,-1.5,·,-1.9,63.8*,-10.9%,
O=C(N[C@H]1CC[C@H](CCn2cc(-c3ccccn3)nn2)O[C@@H]1CO)c1ccncc1,5.1,1.9,3.9,65.1*,47.6µM*,
CN(C)c1ccc2c(c1)[C@@H]1C[C@@H](CC(=O)N3CCOCC3)O[C@@H](CO)[C@@H]1O2,-0.4,0.4,-10.9,69.9*,-8.3%[38 µM],
CCOC(=O)c1[nH]c(C)c(C(=O)OC)c1C,·,0.4,-1.0,-2.4,·,
Cc1c(NC(=O)/C(C#N)=C\c2cccs2)c(=O)n(-c2ccccc2)n1C,·,·,·,-12.5,·,
Cc1ccc(S(=O)(=O)CCc2nnc(NC(=O)c3ccccn3)s2)cc1,-0.9,·,·,73.1*,34.4µM*,
CCCNC(=O)[C@H]1[C@H](CO)[C@H]2Cn3c(ccc(-c4ccccc4OC)c3=O)[C@H]2N1CC,0.4,-1.0,2.0,23.5,·,
O=C(NCCN1CCOCC1)c1cc(-c2ccccc2)on1,2.8,·,-10.4,-2.1,2.4%[38 µM],
O=C(Nc1ccccc1F)N[C@@H]1CC[C@H](CCNS(=O)(=O)c2ccc(F)cc2)O[C@H]1CO,-1.6,1.7,0.7,8.6,·,
Cc1ccc(S(=O)(=O)N(C)C[C@H]2Oc3cc(C#Cc4ccncc4)ccc3S(=O)(=O)N([C@@H](C)CO)C[C@H]2C)cc1,-10.7,-3.3,-37.3,1.2,·,
COc1cccc(S(=O)(=O)N[C@H]2C=C[C@H](CC(=O)NCc3ccccc3)O[C@@H]2CO)c1,-0.5,0.3,-6.5,-10.7,·,
Cc1nccn1CC(=O)N/N=C/c1c[nH]c2ccccc12,-0.1,1.8,·,-6.4,·,
C[C@H](Nc1nc(-c2ccccn2)nnc1-c1ccccc1)C1CCCCC1,·,·,·,·,2.56µM*,

# Assay outcomes: PubChem, Broad Institute
